Shiga toxin inh = inhibitors of Shiga toxin in Vero cells | actives 9.2% (n = 290,000) | Vero cells, Shiga toxin protein synthesis inhibition reporter | AID 2315 | inhibition, % at 38.7 µM; in the data active means inhibition mostly above about 28%, no sharp cut-off; inactive means mostly below about 43%
Pf growth 48h = inhibits P. falciparum growth in the first generation, 48 h | AID 504832 | Potency, µM (top dose mostly 28.7 µM), hits mostly inhibitors | actives 5.9% (n = 310,000) | P. falciparum luciferase growth in erythrocytes, 48 h
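Parasite viability was followed by luminescence of a genomically integrated firefly luciferase. Cultures held 0.1% parasitemia at 2% hematocrit (final), incubated under 5% CO2 at 37 C.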
Giardia FBPA inh = Giardia lamblia aldolase inhibition; Potency, µM (doses to about 59.6 µM), usual class: inhibitors; actives 0.71% (n = 290,000); A8B2U2; purified Giardia FBPA; further: nearly all actives have a fitted effect of over 55% in size
Target sequence (A8B2U2 whole entry, looked up): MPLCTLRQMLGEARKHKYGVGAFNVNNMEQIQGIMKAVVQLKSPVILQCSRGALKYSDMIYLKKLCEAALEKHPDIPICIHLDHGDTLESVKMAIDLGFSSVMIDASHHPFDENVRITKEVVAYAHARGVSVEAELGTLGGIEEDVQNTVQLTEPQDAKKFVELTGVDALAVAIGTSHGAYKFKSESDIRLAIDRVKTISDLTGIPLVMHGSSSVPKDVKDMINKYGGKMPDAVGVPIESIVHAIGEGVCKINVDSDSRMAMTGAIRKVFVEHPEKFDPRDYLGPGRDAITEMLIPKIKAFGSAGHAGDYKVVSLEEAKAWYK
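Giardia FBPA (40 nM reagent) was preincubated 10 min at RT with compound (up to 57.5 uM final), then substrate plus GAPDH/TPI/NAD/arsenate coupling system with diaphorase/resazurin was added; resorufin fluorescence (525/598 nm) was read after 20 min.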
NS1 inh = influenza NS1 inhibition; Potency, µM (titrated, usually from 46.1 µM); actives 0.4% (n = 270,000); AID 2326; calls by dose curve; further: actives are rising curves; nearly all actives have a fitted effect of over 50% in size
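Growth recovery, yeast-based: influenza A NS1 expressed in S. cerevisiae causes slow growth, and suppressors are detected by OD600. The parent strain without NS1 is used as positive control.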
Pf growth 96h = P. falciparum growth inhibition at 96 hours; P. falciparum luciferase reporter growth, 96 h; Potency, µM (top dose mostly 28.7 µM), most hits filed as inhibitors; actives 6.9% (n = 320,000); AID 504834
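96 h incubation, 37 C, 5% CO2, of luciferase-reporter P. falciparum-infected RBCs (2% hematocrit, 0.05% parasitemia final) with test compounds; endpoint luminescence.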
Cycloheximide cs = affects cycloheximide protein synthesis inhibition readout, counter-screen; max response, %; actives 12% (n = 300,000); cell reporter, cycloheximide protein synthesis inhibition counterscreen; in the data active means max response mostly above about 13%, no sharp cut-off; inactive means mostly below about 14%; further: read at 38.3 µM for the half of the compounds with a filed dose
Of the large screens only hits and unclear results are named; the others gave an inactive call. The list is not random: actives were taken first. Their share in the collection is about 21%. Unless noted, the call rests on the fitted dose curve; in most records, active means well fitted curve in the direction sought with a large enough effect; inconclusive means small, poorly fitted or top-dose-only effect, or another doubt; inactive means no such curve, though single readings can be large; an effect the other way counts as inactive or inconclusive.

COc1cccc(/C=N/N2C(=O)NC3(CCCCC3)C2=O)c1O	Cycloheximide cs 37 (no result: Pf growth 48h)
Cc1ccc(NC(=O)Cc2c(O)c3ccccc3[nH]c2=O)c(C)c1	Cycloheximide cs 18
CC1CCC2C(C1)OS(=O)(=O)NC2(C)C (centres undefined)	none
Cc1ccc(C(=O)COC(=O)c2ccc(O)cc2)cc1	Shiga toxin inh 94, Cycloheximide cs 33
COC(=O)c1ccccc1NC(=O)C1CC(c2ccc(F)cc2)=NO1 (centres undefined)	Pf growth 96h 10µM
O=C1Nc2ccccc2C12NCCc1c2[nH]c2ccccc12 (centres undefined)	Pf growth 48h 6.6µM (no result: Pf growth 96h)
CC(=O)N(c1ccccc1)c1nnc(-c2cnc(C)cn2)s1	Shiga toxin inh 68, Cycloheximide cs 29
CC(=O)Nc1ccc(NC(=O)c2cc(C3CC3)nc3c2cnn3C(C)C)cc1	Pf growth 48h inconclusive (no result: Shiga toxin inh, Giardia FBPA inh, NS1 inh, Cycloheximide cs)
CC(C)C[C@H](NC(=O)CN(C)C(=O)[C@H](Cc1ccccc1)NC(=O)[C@H](Cc1ccccc1)NC(=O)[C@H](CCC(N)=O)NC(=O)[C@H](CCC(N)=O)NC(=O)[C@@H]1CCCN1C(=O)[C@H](CCCCN)NC(=O)[C@@H]1CCCN1C(=O)[C@@H](N)CCCN=C(N)N)C(=O)N[C@@H](CCS(C)(=O)=O)C(N)=O	none (no result: Pf growth 48h, NS1 inh, Pf growth 96h)
COc1ccc(C[C@H]2c3cc(O)c(OC)cc3CC[N+]2(C)[O-])cc1O (some centres undefined)	Pf growth 48h inconclusive, Pf growth 96h inconclusive
CCCCN(C)C(=O)C1CCCN(S(=O)(=O)c2ccc3c(c2)oc(=O)n3C)C1 (centres undefined)	Pf growth 48h inconclusive
CC(C)(C)c1ccc(-n2ncc3c2CCCC3NC(=O)CN2CCCC2=O)cc1 (centres undefined)	Pf growth 96h 13µM
COc1ccccc1Oc1ccc2c(c1)C(=O)N(c1cccc(O)c1)C2=O	Shiga toxin inh 38.4, Pf growth 48h 2.62µM, Cycloheximide cs 27.8
N#Cc1ccc(C23CC4(C2)[C@H](CN(Cc2ccc(C(F)(F)F)cc2)[C@@H]4c2ccccc2)C3c2ccc(Cl)nc2)cc1 (some centres undefined)	Pf growth 48h 11.7µM, Pf growth 96h 13.1µM
Cc1ccccc1-c1ccc2ncnc(N3CCNCC3)c2c1	none (no result: Shiga toxin inh, Pf growth 48h, NS1 inh, Pf growth 96h, Cycloheximide cs)
Cc1ccc(-n2ncc(Cl)c2C(=O)NCc2ccccc2)cc1	Shiga toxin inh 58, Cycloheximide cs 42
CCCC(=O)N1CCN(c2nc(CC(C)C)c3c(c2C#N)CCC3)CC1	Pf growth 48h 2.62µM
COCCNC(=O)C(NC(=O)C1CCCCC1)C12CC3CC(CC(C3)C1)C2 (centres undefined)	Pf growth 48h inconclusive, Pf growth 96h 1.5µM
CN1CCN(CCCNC(=O)CCC(=O)N2CCOc3ccccc32)CC1	none
CN1CCN(c2ccc(NC(=O)N3CCc4ccccc43)cc2)CC1	Cycloheximide cs 18
COc1cccc(C2(O)CC(C(F)(F)F)=NN2C(=O)c2ccccn2)c1 (centres undefined)	Shiga toxin inh 64.5, Pf growth 96h 0.522µM, Cycloheximide cs 38.4
COc1ccc(C2NC(=O)CS2)cc1OC (centres undefined)	none
COc1cccc(NC(=O)c2cccc(C(=O)Nc3cccc(OC)c3)n2)c1	Pf growth 96h inconclusive (no result: Giardia FBPA inh)
COc1ccc(/C=C2\SC(=O)N(CCc3nnc(N)s3)C2=O)cc1	Shiga toxin inh 104, Cycloheximide cs 53
CCN1CCN(CC(=O)Nc2nc3ccc(C)cc3s2)CC1	Giardia FBPA inh inconclusive
CCc1nc(N2CCN(C(=O)c3ccccc3)CC2)c(C#N)c2c1COC(C)(C)C2	Pf growth 48h 9.28µM, Pf growth 96h inconclusive
C=CC(=O)c1ccc(CCCCCC)cc1	none (no result: Pf growth 48h, NS1 inh, Pf growth 96h)
CC(C)(C)C(=O)C(Oc1ccc(Cl)cc1)n1ccnc1 (centres undefined)	Pf growth 96h 12µM (no result: Shiga toxin inh, Giardia FBPA inh, NS1 inh, Cycloheximide cs)
COc1ccccc1CNC(=O)OCc1nccnc1C(=O)Nc1ccc(Br)cn1	none (no result: Giardia FBPA inh)
N#CCCCS(=O)(=O)c1nnnn1-c1ccc(F)cc1Br	none (no result: Shiga toxin inh, Pf growth 48h, NS1 inh, Pf growth 96h, Cycloheximide cs)
COc1cc(/C=N/N(C)c2ccccc2)cc(Cl)c1O	Cycloheximide cs 38 (no result: Pf growth 96h)
Cn1cc(CN2CCCCC2C(=O)Nc2ccc(-n3cccn3)cc2)cn1 (centres undefined)	none
CCOP(=O)(OCC)C(Nc1cccc(C(F)(F)F)c1)c1ccc(F)cc1 (centres undefined)	Pf growth 48h inconclusive, Pf growth 96h inconclusive
CC(C)Cc1nc(N2CCN(C(=O)c3ccco3)CC2)c(C#N)c2c1CCCC2	Pf growth 48h inconclusive
N#Cc1ccccc1Oc1ccccc1C=O	none
COc1ccc(OC)c(/C=N\NC(=O)c2ccc(-c3ccccc3)cc2)c1	Pf growth 96h inconclusive (no result: Giardia FBPA inh)
CCOc1ccc(-c2c(C(=O)N/N=C/c3ccc(OC(C)C)cc3)nnn2-c2nonc2N)cc1	Pf growth 48h inconclusive, Pf growth 96h inconclusive
Cc1ccc(NC2=C(N3CCOCC3)C(=O)c3ccccc3C2=O)cc1	Shiga toxin inh 72, Pf growth 48h 2.1µM, Giardia FBPA inh inconclusive, Pf growth 96h 2.6µM, Cycloheximide cs 47
O=C1OC(c2ccccc2)Cc2cc(C(=O)N3CCN(c4ccc(F)cc4)CC3)ccc21 (centres undefined)	Pf growth 48h inconclusive (no result: Shiga toxin inh, Giardia FBPA inh, NS1 inh, Cycloheximide cs)
COCC(=O)Nc1nc(-c2ccc(C)cc2)c(C)s1	Shiga toxin inh 35, Cycloheximide cs 13
Cc1ccc(Cn2nnc3c(=O)[nH]c(C4CCN(S(=O)(=O)c5ccc(S(=O)(=O)NC6CC6)cc5)CC4)nc32)cc1	Pf growth 48h inconclusive, NS1 inh inconclusive, Pf growth 96h 1.5µM
O=C(CS(=O)c1ccc(C(F)(F)F)cc1[N+](=O)[O-])Oc1ccccc1 (centres undefined)	Giardia FBPA inh inconclusive, Cycloheximide cs 25 (no result: Pf growth 48h)
Cc1cc(NC(=O)C2CC(c3ccc(F)cc3)=NO2)no1 (centres undefined)	Pf growth 96h 5.2µM (no result: Pf growth 48h)
Cc1ccc(NC(=O)N2CCc3ccccc32)cc1	Cycloheximide cs 21
CCc1c(C(=O)Nc2ccccc2C(N)=O)csc1C	Cycloheximide cs 31 (no result: Giardia FBPA inh)
C=CCNC(=O)CSc1ncc2c(n1)-c1c(csc1SC)CC2	Giardia FBPA inh inconclusive
COc1ccc(C(=O)NCCCOC(C)C)cc1OC1CCN(C(C)=O)CC1	Shiga toxin inh 96, Cycloheximide cs 36
COc1ccc(C2NN=C(c3ccc(C)cc3)S2)cc1OC (centres undefined)	Shiga toxin inh 92, Pf growth 96h 1.9µM, Cycloheximide cs 38 (no result: NS1 inh)
CCCNC(=O)C(NS(=O)(=O)c1ccc2c(c1)c(=O)n(C)c(=O)n2C)c1ccccc1 (centres undefined)	Pf growth 96h inconclusive, Cycloheximide cs 15 (no result: Pf growth 48h)
Fc1ccc(/C=N/N2CCOCC2)c(F)c1	Cycloheximide cs 21 (no result: NS1 inh)
Cc1ccc(NC(=O)c2cc(NC(=O)c3ccco3)ccc2N2CCCCC2)cc1	Pf growth 48h 6.6µM
CN(C)c1ncc2nc(-c3ccccc3)c(=O)n(C3CC3)c2n1	none (no result: Shiga toxin inh, Pf growth 48h, NS1 inh, Pf growth 96h, Cycloheximide cs)
CNC(=O)c1c(Cl)cnn1-c1ccc(F)cc1	none
CC(=O)c1ccc([N+](=O)[O-])c(CS(=O)(=O)c2ccccc2)c1	none
Cc1ccc2nc(NC(=O)COC(=O)c3ccncc3)sc2c1	Shiga toxin inh 66, Cycloheximide cs 35 (no result: NS1 inh)
CC(C)c1c(C(=O)Nc2ccccc2)c(-c2ccccc2)c(-c2ccc(F)cc2)n1CC[C@@H](O)C[C@@H](O)CC(=O)O	none (no result: Pf growth 48h, NS1 inh, Pf growth 96h)
O=C(/C=C1\SC(=O)N(CC(=O)Nc2ccc(F)cc2)C1=O)Nc1ccc(Cl)cc1	Shiga toxin inh 86, Cycloheximide cs 32
Brc1ccc2[nH]cc(/C=N/N3CCCCC3)c2c1	none
Cc1ccc(-c2c(C(=O)N/N=C/c3ccc(OC(C)C)cc3)nnn2-c2nonc2N)cc1	Pf growth 48h 10µM, Pf growth 96h inconclusive (no result: Giardia FBPA inh)
Cc1ccc(C(O)P(=O)(OC2CCCCC2)OC2CCCCC2)cc1 (centres undefined)	Pf growth 96h inconclusive (no result: Pf growth 48h)
Nc1ccc(N=Nc2ccccc2)cc1	Shiga toxin inh 69, Cycloheximide cs 41 (no result: NS1 inh)

Screening data from PubChem.
